Source: PubChem BioAssay AID1159580 (chemical genetic matrix, 2015)
Screen size: about 5,500 compounds; about 2,000 (36%) were called active. About 18% were inconclusive and are not listed. Cut-off read from the data, not from the text of the source: active = normalized growth mostly below about 0.91 (no sharp cut-off); inconclusive = no clear call, values can overlap the other calls; inactive = mostly above about 0.92. This is one part of the list.

Assay: chemical genetic growth profiling, strain panel (AID 1159580);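 note: tested at 20 µM; growth read once vehicle control cultures reached saturation at 30 °C; 1 = growth at the plate median or of vehicle wells; lower values mean less growth of the strain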
Details: growth OD

Measured: normalized growth

Cc1ccsc1/C=C/C1=NCCCN1C
inactive: S. cerevisiae deletion strains, locus YJR075W, strain HOC1, active compounds read low 0.991 | S. cerevisiae deletion strains, locus YKL009W, strain mrt4, active compounds read low 0.982 | S. cerevisiae deletion strains, locus YKL068W, active compounds read low 0.967 | S. cerevisiae deletion strains, locus YKL085W, strain MDH1 (second series), active compounds read low 0.979 | S. cerevisiae deletion strains, locus YKL085W, strain MDH1, active compounds read low 0.979 | S. cerevisiae deletion strains, locus YKL160W, strain elf1, active compounds read low 0.999 | S. cerevisiae deletion strains, locus YKL190W, strain CNB1, active compounds read low 1.02 | S. cerevisiae deletion strains, locus YKR001C, strain vps1, active compounds read low 0.944 | S. cerevisiae deletion strains, locus YKR026C, strain gcn3, active compounds read low 0.994 | S. cerevisiae deletion strains, locus YKR091W, strain srl3, active compounds read low 0.994 | S. cerevisiae deletion strains, locus YLL001W, strain dnm1, active compounds read low 0.979 | S. cerevisiae deletion strains, locus YLL026W, active compounds read low 0.99 | S. cerevisiae deletion strains, locus YLL041C, strain sdh2, active compounds read low 0.988 | S. cerevisiae deletion strains, locus YLR027C, strain aat2, active compounds read low 0.998 | S. cerevisiae deletion strains, locus YLR039C, strain RIC1, active compounds read low 0.947 | S. cerevisiae deletion strains, locus YLR058C, strain SHM2, active compounds read low 1.01 | S. cerevisiae deletion strains, locus YLR102C, strain apc9, active compounds read low 0.984 | S. cerevisiae deletion strains, locus YLR113W, strain HOG1, active compounds read low 0.963 | S. cerevisiae deletion strains, locus YLR221C, strain rsa3, active compounds read low 0.983 | S. cerevisiae deletion strains, locus YLR258W, strain gsy2, active compounds read low 0.988 | S. cerevisiae deletion strains, locus YLR262C, strain YPT6 (second series), active compounds read low 0.97 | S. cerevisiae deletion strains, locus YLR262C, strain YPT6, active compounds read low 0.946 | S. cerevisiae deletion strains, locus YLR268W, strain sec22, active compounds read low 0.93 | S. cerevisiae deletion strains, locus YLR320W, strain mms22, active compounds read low 0.991 | S. cerevisiae deletion strains, locus YLR330W, strain CHS5, active compounds read low 1 | S. cerevisiae deletion strains, locus YLR342W, strain FKS1 (second series), active compounds read low 1.08 | S. cerevisiae deletion strains, locus YLR342W, strain FKS1, active compounds read low 1 | S. cerevisiae deletion strains, locus YLR357W, strain rsc2, active compounds read low 0.967 | S. cerevisiae deletion strains, locus YLR370C, strain arc18, active compounds read low 0.977 | S. cerevisiae deletion strains, locus YLR371W, strain rom2, active compounds read low 0.973 | S. cerevisiae deletion strains, locus YLR384C, strain iki3, active compounds read low 0.99 | S. cerevisiae deletion strains, locus YLR418C, strain cdc73, active compounds read low 0.956 | S. cerevisiae deletion strains, locus YML016C, strain PPZ1, active compounds read low 1.01 | S. cerevisiae deletion strains, locus YML032C, strain rad52, active compounds read low 0.958 | S. cerevisiae deletion strains, locus YML120C, strain ndi1, active compounds read low 0.991 | S. cerevisiae deletion strains, locus YML124C, strain tub3, active compounds read low 0.991 | S. cerevisiae deletion strains, locus YMR058W, strain fet3, active compounds read low 0.987 | S. cerevisiae deletion strains, locus YMR078C, strain ctf18, active compounds read low 0.975 | S. cerevisiae deletion strains, locus YMR125W, strain sto1, active compounds read low 0.994 | S. cerevisiae deletion strains, locus YMR129W, active compounds read low 0.99 | S. cerevisiae deletion strains, locus YMR205C, strain PFK2, active compounds read low 0.987 | S. cerevisiae deletion strains, locus YMR223W, strain ubp8, active compounds read low 1.02 | S. cerevisiae deletion strains, locus YMR231W, strain pep5, active compounds read low 0.987 | S. cerevisiae deletion strains, locus YMR263W, strain SAP30, active compounds read low 0.994 | S. cerevisiae deletion strains, locus YMR307W, strain GAS1, active compounds read low 1.07 | S. cerevisiae deletion strains, locus YNL067W, strain RPL9B, active compounds read low 0.98 | S. cerevisiae deletion strains, locus YNL071W, strain lat1, active compounds read low 0.988 | S. cerevisiae deletion strains, locus YNL128W, strain TEP1, active compounds read low 1 | S. cerevisiae deletion strains, locus YNL153C, strain GIM3, active compounds read low 1 | S. cerevisiae deletion strains, locus YNL183C, strain NPR1, active compounds read low 0.952 | S. cerevisiae deletion strains, locus YNL209W, strain ssb2, active compounds read low 0.984 | S. cerevisiae deletion strains, locus YNL233W, strain BNI4, active compounds read low 1.01 | S. cerevisiae deletion strains, locus YNL248C, strain rpa49, active compounds read low 0.997 | S. cerevisiae deletion strains, locus YNL250W, strain rad50, active compounds read low 0.997 | S. cerevisiae deletion strains, locus YNL271C, strain bni1, active compounds read low 0.976 | S. cerevisiae deletion strains, locus YNL298W, strain CLA4, active compounds read low 0.974 | S. cerevisiae deletion strains, locus YNL307C, strain MCK1, active compounds read low 0.976 | S. cerevisiae deletion strains, locus YNL322C, strain KRE1 (second series), active compounds read low 0.987 | S. cerevisiae deletion strains, locus YNL322C, strain KRE1, active compounds read low 1 | S. cerevisiae deletion strains, locus YNR049C, strain mso1, active compounds read low 0.987 | S. cerevisiae deletion strains, locus YNR052C, strain pop2, active compounds read low 0.976 | S. cerevisiae deletion strains, locus YOL006C, strain TOP1, active compounds read low 0.921 | S. cerevisiae deletion strains, locus YOL012C, strain htz1 1.13 | S. cerevisiae deletion strains, locus YOL147C, strain pex11, active compounds read low 0.992 | S. cerevisiae deletion strains, locus YOR001W, strain rrp6, active compounds read low 1.01 | S. cerevisiae deletion strains, locus YOR061W, strain CKA2, active compounds read low 1.01 | S. cerevisiae deletion strains, locus YOR069W, strain VPS5, active compounds read low 1.01 | S. cerevisiae deletion strains, locus YOR070C, strain gyp1, active compounds read low 0.983 | S. cerevisiae deletion strains, locus YOR080W, strain dia2, active compounds read low 0.989 | S. cerevisiae deletion strains, locus YOR083W, strain WHI5, active compounds read low 0.998 | S. cerevisiae deletion strains, locus YOR106W, strain vam3, active compounds read low 0.994 | S. cerevisiae deletion strains, locus YOR136W, strain idh2, active compounds read low 0.972 | S. cerevisiae deletion strains, locus YOR144C, strain elg1, active compounds read low 0.977 | S. cerevisiae deletion strains, locus YOR184W, strain ser1, active compounds read low 0.94 | S. cerevisiae deletion strains, locus YOR231W, strain MKK1, active compounds read low 0.979 | S. cerevisiae deletion strains, locus YOR265W, strain rbl2, active compounds read low 1.01 | S. cerevisiae deletion strains, locus YOR270C, strain vph1, active compounds read low 1.01 | S. cerevisiae deletion strains, locus YOR290C, strain snf2, active compounds read low 1 | S. cerevisiae deletion strains, locus YOR316C, strain cot1, active compounds read low 0.956 | S. cerevisiae deletion strains, locus YPL051W, strain arl3, active compounds read low 0.993 | S. cerevisiae deletion strains, locus YPL055C, strain LGE1, active compounds read low 0.954 | S. cerevisiae deletion strains, locus YPL078C, strain atp4, active compounds read low 0.992 | S. cerevisiae deletion strains, locus YPL106C, strain sse1, active compounds read low 0.996 | S. cerevisiae deletion strains, locus YPL240C, strain hsp82, active compounds read low 0.988 | S. cerevisiae deletion strains, locus YPL241C, strain CIN2, active compounds read low 1.01 | S. cerevisiae deletion strains, locus YPL256C, strain CLN2, active compounds read low 0.939 | S. cerevisiae deletion strains, locus YPR119W, strain clb2, active compounds read low 0.981 | S. cerevisiae deletion strains, locus YPR141C, strain kar3, active compounds read low 0.979 | S. cerevisiae deletion strains, locus YPR163C, strain tif3, active compounds read low 0.983 | S. cerevisiae deletion strains, locus YPR167C, strain met16, active compounds read low 0.97 | S. cerevisiae deletion strains, strain wtn01, active compounds read low 0.949 | S. cerevisiae strains, strain wild type, active compounds read low 1.01
